High-throughput results from PubChem BioAssay.
An excerpt weighted towards active compounds, which were near 3.4% of everything screened.
Tau fluor counter – counter-screen for tau fibril formation inhibitors; tau K18 P301L Alexa594 fluorescence, heparin fibrillization; Potency, µM (titrated, usually from 57.7 µM), for inactives: at the highest dose activity change, negative = decrease; 280,000 tested, 0.93% active; note: nearly all actives have a fitted effect of over 55% in size
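Human tau K18 P301L (15 uM unlabeled, 0.24 uM Alexa 594-labeled) in 100 mM sodium acetate pH 7 with 20 uM heparin, 6 hr at 37 C. ThT 30 uM added, 1 hr ambient; Alexa 594 FP and total fluorescence read at 555/632 nm.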
GoLoco inh red – RGS12 GoLoco-Gai1 interaction inhibition | Gai1:RGS12 GoLoco peptide FP, rhodamine, 10 min | Potency, µM (doses to about 61.6 µM), inactives show top-dose activity, negative = inhibition, actives largely listed as inhibitors | 230,000 tested, 0.44% active | P63096 | AID 880; active = well fitted inhibition curve with a large enough effect, not every such curve was filed as active; inactive = no such curve, though single readings can be large or run the other way; note: nearly all actives have a fitted effect of over 30% in size
JMJD2E inh – inhibitors of human JMJD2E histone demethylase; B2RXH2; JMJD2E catalytic domain, FDH-coupled NADH fluorescence (FDH is formaldehyde dehydrogenase); Potency, µM (titrated, usually from 57.1 µM), without a hit: top-dose activity change, negative = inhibition, usual class: inhibitors; 230,000 tested, 1.6% active; active = well fitted inhibition curve with a large enough effect, not every such curve was filed as active; inconclusive = small, poorly fitted or top-dose-only effect, or another doubt; inactive = no such curve, though single readings can be large or run the other way;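 note: 0% = wells with enzyme and -100% = buffer wells without enzyme; nearly all actives have a fitted effect of over 50% in size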
Target sequence (B2RXH2 1-337 limits assumed): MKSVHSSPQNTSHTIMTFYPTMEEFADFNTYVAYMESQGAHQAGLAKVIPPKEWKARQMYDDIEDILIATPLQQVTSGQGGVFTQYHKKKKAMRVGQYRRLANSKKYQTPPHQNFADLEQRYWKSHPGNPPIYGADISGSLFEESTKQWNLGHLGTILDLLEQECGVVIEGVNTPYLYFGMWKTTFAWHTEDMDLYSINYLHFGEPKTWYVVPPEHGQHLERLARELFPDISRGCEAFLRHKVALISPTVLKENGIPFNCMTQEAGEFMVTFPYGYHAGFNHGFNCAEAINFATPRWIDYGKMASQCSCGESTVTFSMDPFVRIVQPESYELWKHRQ
Tau ThT inhib – blocks human tau fibril formation measured by thioflavin T | recombinant tau K18 P301L, heparin-induced fibrillization, ThT fluorescence | 270,000 tested, 2.1% active | Potency, µM (top dose mostly 57.4 µM), without a hit: at the top dose activity, negative = inhibition, most hits filed as inhibitors | P10636; note: nearly all actives have a fitted effect of over 55% in size
Target sequence (P10636 561-689 P618L limits assumed): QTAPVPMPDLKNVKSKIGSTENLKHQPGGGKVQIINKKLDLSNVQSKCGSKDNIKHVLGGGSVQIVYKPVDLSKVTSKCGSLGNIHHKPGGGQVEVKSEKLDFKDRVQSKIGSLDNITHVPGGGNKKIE
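Using a mix of unlabeled (15 uM) and Alexa 594-labeled (0.24 uM) tau K18 P301L, heparin-triggered fibrillization over 6 hr at 37 C was scored by ThT fluorescence.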
Tau FP inhib – inhibitors of human tau fibril formation; P10636; K18 P301L tau heparin fibrillization, Alexa594 FP, 6 h; Potency, µM (highest dose often 57.7 µM), for inactives: at the top dose activity, negative = inhibition, most hits filed as inhibitors; 280,000 tested, 0.39% active; note: nearly all actives have a fitted effect of over 55% in size
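Recombinant K18 P301L […], labeled with Alexa 594 at 0.24 uM over 15 uM unlabeled; heparin inducer 20 uM final; 37 C, 6 hr; FP endpoint.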
The depositor's hits bear a star; ? = inconclusive; · = no result given; [ ] = dose if it differs, or a comment. Unless noted, calls come from the whole dose curve; as a rule, active = well fitted curve in the direction sought with a large enough effect; inconclusive = small, poorly fitted or top-dose-only effect, or another doubt; inactive = no such curve, though single readings can be large; an effect the other way counts as inactive or inconclusive. Unless noted, % is set by controls: 0 for no effect and ±100 for the full control effect; potency is the fitted concentration of half-maximal effect.

SMILES	Tau fluor counter	GoLoco inh red	JMJD2E inh	Tau ThT inhib	Tau FP inhib
CCOc1cc(N2CCOCC2)c(OCC)cc1NC(C)C(=O)N1CCC(C)CC1 (centres undefined)	-28.4%	·	11.2µM*	?	?
CN(C)c1ccc(N=Cc2nc(-c3ccccc3)oc2OC(=O)c2cccc(Br)c2)cc1	-26.8%	13.3%	-4.5%	10µM*	?
O=C(O)CC/C(=C\c1ccccc1[N+](=O)[O-])c1nc2ccccc2s1	-5.6%	-2.9%	4.6%	-13.2%	5.8%
CCCn1c(=O)n(-c2ccccc2Cl)c(=O)c2sc3ccccc3c21	-11.4%	·	·	-3.7%	-1.3%
COc1ccc(C(=O)NC(=S)Nc2cc3oc4ccccc4c3cc2OC)cc1	-10.7%	7.6%	4.7%	-14.7%	-0.9%
Cc1ccccc1CN1C(=O)c2ccccc2Sc2ccc(C(=O)NCCc3ccccc3)cc21	-6.9%	·	·	10.0%	-11.9%
Cc1cccc(CSc2cn(CC(=O)N3CCCCC3)c3ccccc23)c1	-19.5%	·	·	?	-9.2%
COc1cccc(Nc2sc(C(=O)c3ccc(Cl)cc3)c(N)c2C(=O)NCc2ccc(C)cc2)c1	?	·	·	?	7.4%
Cc1cccc(N2CCc3c2nc2ccc(Br)cc2c3N)c1	15.8µM*[quencher]	5.8%	?	28.2µM*	?
Cc1ccc(NC(=O)CN2C(=O)C(c3ccc(C)cc3)=NC23CCCCCC3)cc1	-18.5%	·	·	-2.2%	-18.0%
O=C1OC2(c3ccc(O)cc3Oc3cc(O)ccc32)c2ccccc21	-9.8%	0.794µM*	·	?	4.0%
CC1(C)CC(=O)C(CC2CCCCC2=O)C(=O)C1 (centres undefined)	10.5%	-0.9%	-0.8%	8.5%	1.0%
C=C(C)COc1ccc(-c2nc(N)ncc2Oc2ccccc2OC)c(O)c1	?	-1.4%	0.4%	2.3%	?
N=C1/C(=C\c2coc3ccccc3c2=O)C(=O)N=C2SC=CN12	-27.7%	20.1%	?	?	-3.8%
CC(C)CSC1=NSC2=NC(=O)/C(=C\c3cccs3)C(=N)N12	-2.3%	171.3%	1.3%	-0.4%	-3.1%
CCCC(=O)OCCNc1cc(SCCC(=O)OC)c2nonc2c1[N+](=O)[O-]	-6.1%	0.0%	-1.6%	-1.4%	-2.3%
CC(=O)OCC(=O)Nc1ccc(N=Nc2ccccc2)cc1	-21.6%	7.3%	-6.9%	8.91µM*	3.4%
CCCCN(CC)C(=O)CSc1nc2n[nH]c(C)c2c(=N)n1-c1cccc(Cl)c1	-3.4%	·	·	-10.5%	10.2%
CN(C)c1ccc(NC(=O)CN2CCC(N3CCCCC3)CC2)cc1	-0.2%	3.6%	31.6µM*	-9.9%	-2.6%
CCCCCCCCOC(=O)c1c(CSC(=N)N)n(C)c2cc(Br)c(OC(C)=O)cc12	?	0.2%	-9.0%	?	-6.1%
CN1CCN(CCC(=O)N/N=C/c2cc([N+](=O)[O-])ccc2O)CC1	-4.7%	-6.6%	0.891µM*	?	0.8%
O=C(Nc1ccc(C2=NCCN2)cc1)c1ccc(C(=O)Nc2ccc(C3=NCCN3)cc2)c([N+](=O)[O-])c1	?	63.8%	-6.6%	4.47µM*	-5.2%
Cc1ncc(/C=C2\C(=O)Nc3ccccc32)[nH]1	-11.9%	9.7%	-9.0%	15.8µM*	0.9%
CN1CCc2cccc3c2C1Cc1ccc(O)c(O)c1-3 (centres undefined)	28.2µM*[quencher]	19.5%	?	17.8µM*	31.6µM*
COc1ccc2nc(NC(=O)c3nc(S(=O)(=O)Cc4ccc(C)cc4)ncc3Cl)sc2c1	?	·	·	5.62µM*	-7.2%
SMILES	Tau fluor counter	GoLoco inh red	JMJD2E inh	Tau ThT inhib	Tau FP inhib
Cc1cc(NC(=O)Nc2nc3c(s2)CCCCCC3)ccc1Br	?	·	·	17.6%	-4.8%
CC[n+]1c(C)cc2c(sc3ccccc32)c1C	0.2%	4.47µM*	?	-6.4%	-4.4%
N=c1c[n+](N2CCOCC2)[n-]o1	-20.2%	-9.0%	-6.9%	12.6µM*	?
COc1cc(NC(=O)c2ccc(NC(=O)N3CCSc4ncccc43)cc2)cc(OC)c1	-26.0%	·	·	-6.4%	-10.4%
CCCN(CCC)C(=O)Cn1c(=O)n(-c2ccc(CC)cc2)c(=O)c2ccc(C(=O)NCCc3ccccc3)cc21	-11.9%	·	·	2.4%	-4.7%
N#Cc1sc2nc(N3CCCCC3)c3c(c2c1N)CCCC3	15.8µM*[quencher]	2.1%	?	?	10.3%
CCN1C(=O)/C(=C/c2ccc(N3CCCC3)cc2)NC1=S	?	171.6%	-2.4%	11.2µM*	?
COc1cc(NC(=S)N2CCN(CCO)CC2)c(OC)cc1Cl	6.2%	9.2%	-2.5%	-2.7%	-1.2%
COc1ccc(-c2c(C)c3ccc(O)c(CN4CCC(C)CC4)c3oc2=O)cc1OC	-8.5%	·	·	-4.3%	-1.5%
Cc1ccc(S(=O)(=O)C(CNS(=O)(=O)c2ccc(F)c(C)c2)c2cccs2)cc1 (centres undefined)	-16.0%	·	·	1.2%	-8.1%
CCN(CC)CCNC(=O)c1cc(-c2ccc(Br)s2)nc2ccccc12	?	·	·	-15.4%	?
COc1ccc(CNC(=O)CCC(=O)N2CC3CCCN3c3ccccc32)cc1 (centres undefined)	-24.2%	·	·	-14.7%	4.6%
CCN1/C(=C/C=C/c2oc3ccc4ccccc4c3[n+]2CC)Oc2ccc3ccccc3c21	2.82µM*[fluorescent]	-159.6%	14.1µM*	1.12µM*	?
O=[N+]([O-])c1ccc(O)c(Nc2ncnc3ccc(Br)cc23)c1	-29.6%	3.2%	-4.4%	15.8µM*	4.5%
Cc1sc2c3ccsc3ccc2[n+]1C	-21.5%	-4.9%	25.1µM*	25.1µM*	20µM*
N#CC1=C(N)NC(SCC(=O)c2ccc(Br)cc2)=C(C#N)C12CCCCC2	12.6µM*[quencher]	7.8%	-7.1%	?	?
O=C(Cn1c(=O)oc2cc(S(=O)(=O)NCc3ccccc3)ccc21)Nc1cccc(F)c1	-7.4%	·	·	1.6%	?
Cc1oc(-c2ccccc2)nc1CSc1nnc(C)n2c1cc1sccc12	3.5%	·	·	-14.0%	?
COc1cc(OC)c(OC)cc1/C=N/NC(=O)c1ccc(=O)n(C)c1	-18.4%	-2.5%	-21.0%	-13.0%	4.5%
CCn1c(=O)n(CC)c2cc(N3CCCCC3)c(NC(=O)Nc3ccccc3Cl)cc21	-16.8%	·	·	?	13.6%
O=c1c(=Nc2ccccc2O)c(=O)c2ccccc12	-13.2%	4.1%	-15.9%	10µM*	?
